Data as given in PubChem BioAssay AID504332 (National Center for Advancing Translational Sciences (NCATS), 2011).
Hit rate of the full screen: of about 350,000 compounds, about 31,000 (8.9%) were called active. Inconclusive results (about 15%) are left out. The full list was thinned out, with actives kept by preference. Values without a mark were called inactive. The call rests on the fitted dose curve; in most records, active means well fitted inhibition curve with a large enough effect; inconclusive means small, poorly fitted or top-dose-only effect; inactive means no such curve, though single readings can be large or run the other way.

Target: Histone-lysine N-methyltransferase EHMT2 (Homo sapiens) (UniProt Q96KQ7)
Experiment: qHTS Assay for Inhibitors of Histone Lysine Methyltransferase G9a; further: nearly all actives have a fitted effect of over 75% in size
Details: G9a H3K9 monomethylation, AlphaScreen, 2 h; series mostly up to 59 µM; activity, negative = inhibition: at the top concentration
Method in brief: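 Signal arises when biotinylated H3K9 peptide, once monomethylated, bridges streptavidin donor and antibody-captured acceptor beads. Enzyme at 20 nM was preincubated 15 min with test compounds; peptide 500 nM and SAM 20 uM then reacted for 2 h.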
On the % scale 0 is the no-effect control and ±100 the full control effect; potency means the concentration at half of the fitted maximal effect.

Histone-lysine N-methyltransferase EHMT2 (Homo sapiens), sequence (Q96KQ7 913-1193 limits assumed): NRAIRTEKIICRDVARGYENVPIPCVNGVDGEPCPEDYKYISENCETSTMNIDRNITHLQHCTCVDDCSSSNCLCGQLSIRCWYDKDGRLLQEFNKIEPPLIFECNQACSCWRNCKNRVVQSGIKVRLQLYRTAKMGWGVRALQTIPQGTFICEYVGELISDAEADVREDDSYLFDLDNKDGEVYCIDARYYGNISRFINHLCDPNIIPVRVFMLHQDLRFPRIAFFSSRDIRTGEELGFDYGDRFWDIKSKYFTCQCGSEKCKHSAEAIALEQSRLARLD

Structure (SMILES)	activity, negative = inhibition	Potency
C[C@H](NC(=O)c1ccccc1Cl)C(=O)OCC(=O)N1CCN(c2ccccc2)CC1	-0.744% [at 12.7 µM]	–
Cc1ccccc1N1CCN(S(=O)(=O)c2ccc3ccccc3c2)CC1	14.6% [at 0.501 µM]	–
Cc1ccc(NC(=O)CSc2nnc3[nH]c(=O)cc(C)n23)cc1Cl	-15.6%	–
COc1ccc(/C(C)=N\NC(=O)c2ccc(-c3ccccc3)cc2)c(F)c1	40.6% [at 102 µM]	–
O=C(CSc1nnc(-c2cccnc2)n1Cc1ccco1)c1ccc(Cl)c(Cl)c1	–	50.1 µM (active)
Brc1ccc(C2=NCCC(c3ccccc3)O2)cc1 (stereo not drawn)	15.4% [at 102 µM]	–
COc1ccc(OCCC(=O)c2ccc(OC)cc2)cc1	-34.9% [at 102 µM]	–
COc1ccc(/C=C2/SC(=O)N(CCCCCC(=O)Nc3ccccc3C(=O)O)C2=S)cc1	–	35.5 µM (active)
Cn1c(-c2sc3cc(C(F)(F)F)cnc3c2-c2ccccc2)n[nH]c1=S	–	2.24 µM (active)
Cc1nc(-c2ccc(F)cc2)c(CC(=O)N(C)CC(=O)Nc2c(C)cccc2C)s1	-12% [at 102 µM]	–
CN(C)c1ccc(/C=N/NC(=O)c2ccc(Cn3cc(Br)cn3)o2)cc1	–	39.8 µM (active)
O=C(CN1CCN(c2ccccc2)CC1)Nc1ccc(F)cc1	15.6% [at 102 µM]	–
CCCC(=O)Nc1ncnc2c1ncn2[C@@H]1O[C@@H]2OP(=O)(O)OC[C@H]2[C@H]1OC(=O)CCC	4.63%	–
COc1ccccc1N1CCN(C(=O)C2CCN(S(=O)(=O)c3c(C)noc3/C=C/c3ccc(C)cc3)CC2)CC1	1.43%	–
CN(C)c1ccc(-n2cccc2/C=C2/SC(=Nc3ccc(F)cc3)NC2=O)cc1	-3.36% [at 102 µM]	–
Cc1nn(-c2nc(-c3ccccc3)cc(C(F)(F)F)n2)c(C)c1Cl	32%	–
CC(C)=C1SC(N2CCN(c3cccc(C)c3)CC2)=NC1=O	10.3% [at 12.7 µM]	–
CCC1Nc2ncnc(N3CCN(c4ccccc4)CC3)c2N(Cc2ccc(Cl)cc2)C1=O (stereo not drawn)	3.93% [at 2.33 µM]	–
Cc1cccc(N(C)C(=O)CS(=O)(=O)c2cccc3nsnc23)c1	9.05%	–
CCOC(=O)Cn1c(=O)n(Cc2ccc(OC)cc2)c(=O)c2cccnc21	22.4% [at 102 µM]	–
CCn1c(SCC(=O)NCC2CCCO2)nc2ccccc21 (stereo not drawn)	19.8% [at 12.7 µM]	–
CC(=O)c1cccc(NC(=S)N2CCN(S(C)(=O)=O)CC2)c1	–	44.7 µM (active)
CCC(CC)c1nnc(NC(=O)C2CCN(C(=O)c3ccco3)CC2)s1	–	3.98 µM (active)
Cc1ccc(OCCSc2nc3ccc(NC(=O)COc4ccc(C)cc4)cc3s2)cc1	-12.8%	–
Clc1ccc(C[n+]2cc(-c3ccccc3)n3c2CCC3)cc1	-8.96% [at 102 µM]	–

Structure (SMILES)	activity, negative = inhibition	Potency
COc1ccc(NC(=S)Nc2ccc(S(N)(=O)=O)cc2)c(C)c1	-45.2% [at 102 µM]	–
Cc1cc(C)cc(OCC(=O)Nc2nc(-c3ccc(F)cc3)ns2)c1	-6.17%	–
CC(NCC(=O)Nc1ccccc1C(=O)NC1CC1)c1ccccc1Cl (stereo not drawn)	3.45% [at 12.7 µM]	–
CCOC(=O)N1CCC(N2Cc3cccc(C(=O)Nc4c(C)cccc4CC)c3C2=O)CC1	11.5% [at 102 µM]	–
O=C1C(Cl)=C(N2CCOCC2)C(=O)N1c1ccccc1	3.23% [at 2.33 µM]	–
COCCn1nnnc1C(c1ccccc1Cl)N1CCN(c2ccccc2OC)CC1 (stereo not drawn)	-5.01%	–
O=C(Cn1cc(C(F)(F)F)ccc1=O)N/N=C/c1ccc(Cl)cc1Cl	1.22%	–
Cc1ccccc1C(OCCN(C)C)C1CCCCC1 (stereo not drawn)	–	3.16 µM (active)
O=C(NCc1cccnc1)c1cc(S(=O)(=O)N2CCOCC2)c(Cl)cc1Cl	-2.17% [at 2.33 µM]	–
COc1cccc(NC(C)=[N+](C)CCNS(=O)(=O)c2ccc(Cl)cc2)c1	–	15.8 µM (active)
O=C(C1CCN(Cc2ccc(Cl)cc2)CC1)N1CCN(Cc2ccc3c(c2)OCO3)CC1	–	8.91 µM (active)
COCCNc1cc(NCCOC)c([N+](=O)[O-])cc1[N+](=O)[O-]	-5.08%	–
CC(=O)N1CCc2cc(Br)cc(S(=O)(=O)CCC(=O)NCCc3ccc(Cl)cc3)c21	9.87%	–
Cc1cccc(Nc2nc(C)nc(N)c2S(=O)(=O)c2ccccc2)c1	4.77%	–
CCc1ccc(NC(=O)Cn2nnc(C(=O)NCc3ccc4c(c3)OCO4)c2N)cc1	30.7% [at 102 µM]	–
CCOc1ccc(-n2nc3ccc(NC(=O)c4ccc(OC)c(Cl)c4)cc3n2)cc1	-2.24%	–
O=C(COc1ccccc1F)Nc1ccc(C(=O)OCc2cc(=O)n3nc(C4CC4)sc3n2)cc1	7.25%	–
COc1ccc(C2CC(c3cccs3)=NN2c2ccc(F)cc2)cc1OC (stereo not drawn)	–	3.98 µM (active)
CCCCN(CC)C(=O)c1ccc2c(c1)OCO2	-0.485%	–
CCOC(=O)C1=C(N)N(c2ccc(C)cc2)C2=C(C(=O)CCC2)C1c1cccs1 (stereo not drawn)	-10.2%	–
Cc1cc(C)nc(SCC(=O)c2ccc(Cl)cc2)n1	4.59% [at 102 µM]	–
COc1ccc(C(=O)/C=C/c2ccc(OC3CSC3)cc2)cc1	-9.35%	–
Cc1cc(C)cc(NC(=O)Cc2csc(C)n2)c1	10.3%	–
CC(=O)Nc1ccc(S(=O)(=O)Nc2nccc(/C=C/c3ccccc3F)n2)cc1	-3.27% [at 102 µM]	–
CCc1cccc(C)c1Nc1c(-c2ccc(N(C)C)cc2)nc2ncccn12	–	8.91 µM (active)

Structure (SMILES)	activity, negative = inhibition	Potency
COC(=O)c1cc(-c2cccs2)nc2ccccc12	17% [at 2.33 µM]	–
COc1ccc(S(=O)(=O)N2CCCCCC2)cc1C(=O)N(C)Cc1cccc(OC)c1OC	-29.7% [at 102 µM]	–
Cc1ccc(S(=O)(=O)Nc2nc3ccccc3s2)cc1[N+](=O)[O-]	-3.63% [at 102 µM]	–
CCc1nnc(SCC(=O)Nc2cc(OC)ccc2OC)nc1CC	5.36%	–
N#CC1=C(N)N(c2ccc(F)cc2)C(=O)C1	–	39.8 µM (active)
CC1CCN(C(=O)Cn2c(=O)n(-c3ccc(Cl)cc3)c(=O)c3c4c(sc32)CCC4)CC1	-10.8%	–
Cc1ccc(Cn2c(NC(=O)c3ccco3)nc3ccccc32)cc1	0.509%	–
CC(/C=C/c1ccco1)=N/NC(=O)C1COc2ccccc2O1 (stereo not drawn)	–	56.2 µM (active)
C=CCn1c(CCNC(=O)c2cccs2)n[nH]c1=S	–	11.2 µM (active)
CC(O)COc1ccccc1 (stereo not drawn)	–	inactive
COc1ccc(OC)c(Nc2nc(-c3ccc(O)c(O)c3)cs2)c1	–	3.98 µM (active)
CCOc1ccc(NC(=O)CSc2nncn2C)cc1	0.64% [at 102 µM]	–
CCOc1ccc(CNC(=O)c2cc(=O)[nH]c3ccc(S(=O)(=O)N4CCCCC4)cc23)cc1	1.87%	–
CN(CC(=O)Nc1cccc(C(F)(F)F)c1)S(=O)(=O)c1cccs1	-7.08%	–
COc1cccc(CNC(=O)C(=O)NCCC2CCCCN2S(=O)(=O)c2ccc(C)cc2)c1 (stereo not drawn)	0.971% [at 0.501 µM]	–
COc1ccccc1N1CCN(CC(=O)Nc2ccnn2C2CCCC2)CC1	10.3% [at 2.33 µM]	–
CC(C)CNC(=O)COC(=O)/C=C/c1ccccc1[N+](=O)[O-]	6.78%	–
C/C(=N\OC(=O)c1ccccc1)c1c(C)nc2cc(C)ccn12	–	50.1 µM (active)
CCOc1ccc(S(=O)(=O)N2CCCC(C(=O)N3CCC(C(N)=O)CC3)C2)cc1Cl (stereo not drawn)	10.8% [at 102 µM]	–
CCOC(=O)c1c(S(=O)(=O)N2CCC(C(=O)NCc3ccccc3OC)CC2)c(C)n(C)c1C	-3.21%	–
Cc1ccccc1-n1nc(C)c2cc(C(=O)NC3CC3)sc21	–	79.4 µM (active)
O=C(c1ccco1)N1CCN(C(=O)c2cc(-c3ccccc3F)no2)CC1	-5.83% [at 102 µM]	–
CCC(=O)c1ccc(OC(=O)/C=C/c2cc(OC)c(OC)c(OC)c2)cc1	10.6% [at 102 µM]	–
COc1ccc(Cl)cc1C(=O)Nc1ccc(N(C)C(C)=O)cc1	23.8%	–
O=C(CN1CCN(CC(=O)Nc2ccc3c(c2)OCO3)CC1)Nc1ccc(F)cc1	-4.1% [at 2.33 µM]	–

Structure (SMILES)	activity, negative = inhibition	Potency
CCOC(=O)c1cc2ccccc2n1CC(=O)c1ccccc1	-0.017% [at 102 µM]	–
Cc1ccc(-c2cn3c(n2)sc2cc(C(=O)NCc4cccs4)ccc23)c(C)c1	66.5%	–
Cc1ccc(S(=O)(=O)N2CCN(CC(=O)N/N=C/c3cc([N+](=O)[O-])ccc3Cl)CC2)cc1	3.6% [at 102 µM]	–
O=C(Nc1c(-c2ccc(F)cc2)nc2ccccn12)c1cccc(F)c1	2.37%	–
CCNC(=O)N1c2ccccc2Sc2ccccc21	34.9% [at 102 µM]	–
COc1ccc2c(CNCCc3ccccc3C)c(C(=O)O)n(Cc3ccccc3C)c2c1	-17.1%	–
O=C(NCCCN1CCCC1=O)c1cccc(S(=O)(=O)NCc2ccccc2)c1	-27% [at 102 µM]	–
COc1cc(NC(=O)CN2C(=O)NC(C)(c3ccc(OC(F)F)cc3)C2=O)cc(OC)c1OC (stereo not drawn)	9.2% [at 102 µM]	–
Nc1nonc1-n1nnc(C(=O)N/N=C/c2c[nH]c3ccccc23)c1-c1ccccc1	96.6% [at 102 µM]	–
C/C(=N\NC(=O)c1cccnc1)c1ccc(-c2ccccc2)cc1	3.29% [at 102 µM]	–
O=C1CSC(c2cccc(F)c2)N1c1ccccc1F (stereo not drawn)	-5.4% [at 12.7 µM]	–
O=C(CN1CCOC1=O)N1CCCC(Nc2ccc(F)c(F)c2)C1 (stereo not drawn)	10.1%	–
Cc1cc(C)cc(NC(=O)Cn2nc(N3CCN(c4ccccc4)CC3)ccc2=O)c1	-31.5%	–
COc1cc(Cl)c(S(=O)(=O)n2cnc(C)c2)cc1Cl	8.6%	–
O=C(NCc1cccs1)c1ccc2c(c1)ncn2C1CCCC1	–	50.1 µM (active)
c1ccc2cc(CCCc3cc4ccccc4cn3)ncc2c1	5.78% [at 0.501 µM]	–
O=C(NNC(=O)c1cc(S(=O)(=O)N2CCCCC2)ccc1Cl)c1ccccc1O	36.2% [at 12.7 µM]	–
Cc1ccc(C(=O)NNC(=O)c2ccncc2)cc1S(=O)(=O)N1CCCCC1	-0.102%	–
CC(C)NC(=S)N1CCN(C(c2ccccc2)c2ccccc2)CC1	7.96% [at 102 µM]	–
O=C(CN1CCSCC1)N/N=C/c1ccc(Cl)cc1	–	11.2 µM (active)
Cc1ccc(C(=O)NC(=S)Nc2ccc(N3CCOCC3)cc2)cc1	–	7.94 µM (active)
CCOC(=O)C1CN(S(=O)(=O)c2ccc(OC)cc2)c2cc(Cl)ccc2O1 (stereo not drawn)	34.7% [at 102 µM]	–
COc1ccc(S(=O)(=O)NCc2cccn2Cc2cccc(C)c2)cc1	31.3%	–
